About 13,000 (27%) of roughly 48,000 compounds showed an effect of 50% or more. The list shows a part of the results.
Test system: Wolbachia pipientis
Assay: Anti-Wolbachia Cell-Based Screen
Type: functional
Design: scale not given: in the data most compounds retested in dose-response had high values
Conditions: 5 µM

Row | SMILES | Percent Effect
1 | Cc1nn(CC(=O)N2CCN(c3cnccn3)CC2)c(C)c1Cl | 4.895%
2 | Cc1nn(C)c(C)c1C1COCCN1C(=O)c1n[nH]c2ccccc12 (configuration not stated) | 16.5%
3 | Cc1ccc(OCCN(C)Cc2nc3c(cnn3C)c(=O)[nH]2)cc1 | 122.7%
4 | CC(C)c1noc(C(C)N2CCN(CCCN3CCCC3=O)CC2)n1 (configuration not stated) | 113.6%
5 | COc1ccc(OC)c(CCNC(=O)CCC2CCCO2)c1 (configuration not stated) | 18.05%
6 | CCc1cnc(N2CC[C@H]3[C@@H]2CCC(=O)N3c2cccnc2)nc1.O=C(O)C(F)(F)F.O=C(O)C(F)(F)F | 93.01%
7 | CCCS(=O)(=O)NCCc1ncc(CC)s1 | 98.37%
8 | CCCN1CCc2c(C(=O)N(C)Cc3ccccn3)nn(C)c2C1.O=C(O)C(F)(F)F.O=C(O)C(F)(F)F.O=C(O)C(F)(F)F | 5.255%
9 | CCOC(=O)C1(Cc2ccccc2)CCCN(Cc2nccn2CC)C1 (configuration not stated) | 6.244%
10 | Cc1cc(C)n(CC2CN(CC(=O)Nc3nncs3)CCO2)n1 (configuration not stated) | -6.247%
11 | O=C(NCCC1=CCCCC1)C1CCN(c2ccc3nncn3n2)CC1 | 0.9872%
12 | COCCN1CCN(Cc2ccc(Cl)cc2)[C@H]2CS(=O)(=O)C[C@H]21 | 3.262%
13 | CCc1nc2n(n1)CCCC2NC(=O)Nc1ccc(F)cc1C#N (configuration not stated) | -29.22%
14 | CC(=O)N1CCCN(C(=O)CCc2c(C)noc2C)CC1 | -13.07%
15 | CCCC1C=CCN1C(=O)c1cc(COc2ccc3c(c2)OCO3)[nH]n1 (configuration not stated) | 106.8%
16 | O=C(c1ccc2c(c1)OCO2)N1C[C@@H](CN2CCCCC2)[C@@H](CO)C1 | -23.85%
17 | Cc1nc2ccccc2nc1CN1CCCC1c1c(C)nn(C)c1C (configuration not stated) | 2.386%
18 | Cn1cc(-c2nnc3sc(C4CCC4)nn23)cn1 | 131.8%
19 | Cc1cnn(CC2CCN(CC(O)c3ccccc3F)CC2)c1 (configuration not stated) | -4.357%
20 | COc1cccc([C@@H]2N[C@H](c3nccs3)Cc3ccsc32)c1OC | 146.2%
21 | CC(C)(N)C(=O)N1CCCC(c2cncc(Oc3cccnc3)n2)C1 (configuration not stated) | 102.7%
22 | O=C(CCc1nnc2ccccn2c1=O)NCc1cccnc1 | 121.1%
23 | CNc1nc(C2CCCCN2C(=O)C(C)(C)OC)nc2c1CN(C)CC2 (configuration not stated) | 100.3%
24 | Cc1cnc(C(=O)N2CCCC(Cn3cc(CC(C)C)nn3)C2)cn1 (configuration not stated) | -14.05%
25 | CC(C)c1nc(CN(C)C2CCN(CCn3cc(C#N)cn3)C2)no1 (configuration not stated) | 72.8%
26 | COc1ccc(N(C)C(=O)c2ccc(Cl)c(S(C)(=O)=O)c2)cn1 | -5.224%

Row | SMILES | Percent Effect
27 | CN(C)CCn1ccnc1C1CCCN(c2nccc3ccccc23)C1 (configuration not stated) | -1.132%
28 | CCC(CO)N(Cc1ccco1)C(=O)c1ccccc1NC (configuration not stated) | -1.044%
29 | O=C(c1ccc(-n2cnnc2)cc1)N1CCCC(n2ccnc2)C1 (configuration not stated) | 107.8%
30 | O=C(Cc1cnccn1)N1CCC(c2nccn2CC2CC2)CC1 | -28.72%
31 | O=S(=O)(C1CC1)N1CCC2(COCc3cnc(-c4cccnc4)nc32)C1 (configuration not stated) | 112.6%
32 | CN(C)Cc1cc(=O)n2c(n1)CN(CC1CC1)CCC2 | 1.173%
33 | CCS(=O)(=O)N1CC[C@@H]2[C@H](CC1)N(Cc1cccc(C)n1)CCS2(=O)=O.O=C(O)C(F)(F)F | -2.049%
34 | Cc1ccc(C(=O)Nc2ccc(S(=O)(=O)/N=C3\CCCN3C)cc2)s1 | 80.8%
35 | O=C1CC(NS(=O)(=O)c2ccc(Br)cc2)CN1 (configuration not stated) | 151.1%
36 | C[C@@H]1CN(c2nc(N)nc3c2CCC3)CC[C@@]1(O)C1CCC1 | -3.571%
37 | CC1CCC(N2CCC(NS(=O)(=O)CCCF)CC2)CC1 (configuration not stated) | -1.792%
38 | CC(C)CC(=O)N1CC(=O)N(Cc2ccco2)CC(O)C1 (configuration not stated) | 81.13%
39 | CCOC(=O)C1=NOC(Cc2cc(OC)c3c(c2)OCO3)C1 (configuration not stated) | 92.3%
40 | COc1cccc(CC(=O)N2CCCN(c3ccnc(C)c3)CC2)c1 | -23.77%
41 | Cc1noc(C)c1C(=O)NCc1ccnc(OCC(F)(F)F)c1 | -2.057%
42 | O=C(C1CCCCC1)N1CCCC([C@@H]2C[C@H](C(F)F)n3ncnc3N2)C1 (some centres not stated) | 100.7%
43 | N#Cc1ccc(CN2CCCN(CCCn3cncn3)CC2)cc1 | -13.2%
44 | CNC(=O)N1CCC2(CC1)CN(C)c1ccc(F)cc12 | -1.265%
45 | N#Cc1cccc(CS(=O)(=O)NC(Cc2ccccc2)C(N)=O)c1 (configuration not stated) | -5.324%
46 | Cc1cccc(C)c1OCCC(=O)N1CCC(c2nncn2C)CC1 | 0.8719%
47 | CCS(=O)(=O)N1Cc2nccn2CC(Cn2cccn2)C1 (configuration not stated) | 103.5%
48 | Cc1cc(C(=O)N2CCC3(CC2)CC(c2cccnc2)C(=O)N3)no1.O=C(O)C(F)(F)F (configuration not stated) | 102.9%
49 | O=C1CC2(CCN(Cc3ncc[nH]3)CC2)CN1Cc1cc(F)cc(F)c1 | 5.031%
50 | CCCc1cc(=O)[nH]c2nnc(SCC(C)=O)n12 | 15.46%
51 | OC(CNCCn1cccn1)COc1cccc(C(F)(F)F)c1 (configuration not stated) | 6.446%
52 | COCCN1CCC2(CCN(Cc3cccs3)CC2)C1=O.O=C(O)C(F)(F)F | 6.379%

Row | SMILES | Percent Effect
53 | CC(NC(=O)Nc1cc(F)ccc1N1CCCCC1)c1nncn1C (configuration not stated) | -5.475%
54 | Cc1nc(CN2CCN(C3CCOC3)Cc3cccnc32)cs1.O=C(O)C(F)(F)F.O=C(O)C(F)(F)F.O=C(O)C(F)(F)F (configuration not stated) | -13.84%
55 | O=C(Nc1ccc2occc2c1)N1CCCC(O)(CO)CC1 (configuration not stated) | -15.39%
56 | Cc1nc(O)c2nnn(C[C@H]3CCCN3C(=O)c3ccccc3F)c2n1 | 81.62%
57 | CO[C@@H]1CCN(C2CCOCC2)C[C@@H]1Cc1ccccc1.O=C(O)C(F)(F)F | -11.13%
58 | CCC(C(=O)N(C)C)N1CCC(c2nccn2Cc2cscn2)CC1 (configuration not stated) | -0.1258%
59 | CCCn1cc(C(=O)n2nc(C)cc2C)c(S(=O)(=O)N2CCSCC2)n1 | -15.72%
60 | COCC(=O)N1CCN(C(=O)C2(c3ccc(C)c(OC)c3)CC2)CC1 | 8.797%
61 | CNC(=O)[C@H]1C[C@@H]2CN(C(=O)c3ccco3)C[C@@H]2N1S(C)(=O)=O | 10.85%
62 | O=C(c1csc(C2CC2)n1)N1CCCC1Cn1cccn1 (configuration not stated) | 109.4%
63 | CC(=O)N1CCC1c1cc(NC2CCOCC2)nc(C)n1 (configuration not stated) | 79.3%
64 | Cc1ccc2c(n1)N(CC(C)C)CCN(C(=O)Cc1ccccn1)C2.O=C(O)C(F)(F)F.O=C(O)C(F)(F)F | 1.939%
65 | Cn1cc(-c2cnc3n2CCC32CCN(S(=O)(=O)C3CC3)CC2)cn1.O=C(O)C(F)(F)F | 2.089%
66 | Cc1csc(N(C)C(=O)C2CC(=O)N(c3ccccc3F)C2)n1 (configuration not stated) | 1.281%
67 | CC(=O)N(C)CC(=O)NCC1(c2c(F)cccc2F)CCCC1 | 20.23%
68 | Cc1nccn1CCC1CCN(c2ccncn2)CC1 | -24.71%
69 | COc1ccc(Cl)cc1NCC(=O)N(Cc1ccccn1)C1CC1 | -7.935%
70 | Cc1cc(C(=O)N(C)S(=O)(=O)C(C)C)ccc1F | -2.598%
71 | CSc1ccc(C(=O)N2CC(=O)N(CC(C)(C)C)CC(O)C2)cc1 (configuration not stated) | 76.9%
72 | O=C(N1CCCC1)N1C[C@H]2CCC[C@@]2(COCc2ccccn2)C1.O=C(O)C(F)(F)F | 108.6%
73 | CCCc1cnc(C)nc1NCCc1nc(C)cc(=O)[nH]1 | 11.65%
74 | O=C(C1CCCC1)N1CCN(Cc2ccncc2)[C@@H]2CS(=O)(=O)C[C@@H]21 | -3.8%
75 | CCOC(=O)N1CCc2ccccc2C12CCNCC2.Cl | 93.5%
76 | CN1CCC(N(C)C[C@H]2CC[C@@H](Cc3cccc(O)c3)O2)CC1 | -5.981%
77 | NC(=O)C1CCCN1Cc1nccn1CC(F)(F)F (configuration not stated) | -2.704%
78 | O=C(CCNC(=O)c1ccoc1)Nc1cc(F)cc(F)c1 | -8.538%

Row | SMILES | Percent Effect
79 | Cc1cc(C(=O)NS(=O)(=O)Cc2ccon2)c(C)o1 | 30.96%
80 | C[C@@H]1CN(C2CCN(c3ccccc3F)CC2)C[C@]1(C)O | -10.13%
81 | NCCC(=O)N1CCC2(CC1)CN(C(=O)c1ccc(Cl)cc1)CCO2 | 94.29%
82 | Cc1nnc(SCCNC(=O)CC2CCc3ccccc32)s1 (configuration not stated) | -7.078%
83 | O[C@@H]1Cc2ccccc2[C@@H]1Nc1ncccc1F | -3.78%
84 | COc1ccc2ccccc2c1CNCC1CCS(=O)(=O)C1.Cl (configuration not stated) | 9.511%
85 | O=C(c1cc2ccccc2s1)N1CCC(C(=O)O)(n2cccn2)CC1 | -13.71%
86 | CC(=O)N1CCN(C(=O)NCc2ccccc2Cn2ccnc2)CC1 | -14.94%
87 | COc1cc(C(C)NCc2c[nH]nc2C)ccc1OCCO (configuration not stated) | -5.579%
88 | COC(=O)CCC(=O)N1CCC2(CN(Cc3cccc(Cl)c3)C2)C1 | 11.86%
89 | Nc1nc2c(c(NC3CCCC3)n1)CCN(C(=O)C1CCOC1)CC2 (configuration not stated) | 4.82%
90 | COCCn1ccnc1C1CCCN(C(=O)CSCC2CC2)C1 (configuration not stated) | -1.205%
91 | CC(C)Oc1cccc(C(O)CNC(=O)NCc2cccs2)c1 (configuration not stated) | -2.917%
92 | O=c1cc(Cn2ccnc2)nc2n1CCCN(Cc1ccco1)C2 | 5.269%
93 | OCCc1cc(CC2(NCc3ccncc3)COC2)no1 | 9.116%
94 | Cn1ccc(CN2CCC(CCc3ccc(O)cc3)CC2)cc1=O | 11.88%
95 | COC(=O)c1cnc2c(c(C)nn2C)c1OC | 97.33%
96 | COC[C@@]12CC[C@@H](N3CCOCC3)C[C@H]1CCN(c1ncccn1)C2 | -5.007%
97 | CCc1ccc(C2CCCN2C(=O)Cc2ccc(NC(C)=O)cc2)o1 (configuration not stated) | -1.143%
98 | C=C(C)COc1cccc(C(=O)NCCCc2nnn[nH]2)c1 | 109%
99 | COc1ccc(Cl)cc1-n1c(COC(C)C)n[nH]c1=O | 9.918%
100 | Cc1c(CS(C)(=O)=O)cccc1NCCCC1CCCC1 | -1.975%
101 | O=C(CCn1ccc(=O)[nH]c1=O)N1CCC(Oc2ccccn2)CC1 | 4.456%
102 | N[C@H]1CN(C(=O)c2ccc3[nH]c(=O)c(=O)[nH]c3c2)C[C@@H]1c1ccccc1 | 97.68%
